The nature of experiment [1]: qHTS assay for small molecules that induce genotoxicity in human embryonic kidney cells expressing luciferase-tagged ATAD5 (AID 651632). Note: nearly all actives have a fitted effect of over 15% in size. Note: potency is the fitted concentration of half-maximal effect. An outline of the steps:
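Test compounds were delivered by pin tool onto HEK293T reporter cells (2,000/well) expressing ATAD5 fused to luciferase. After 16 hr at 37C, 5% CO2, Amplite was added for 30 min at room temperature and luminescence was measured.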

A short description of experiment [2]: qHTS assay for small molecules that induce genotoxicity in human embryonic kidney cells expressing luciferase-tagged ATAD5 - cell viability (AID 651634; calls by dose curve; note: nearly all actives have a fitted effect of over 25% in size; note: potency is the fitted concentration of half-maximal effect). The essentials: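 Quantitative high-throughput format. HEK293T cells expressing ATAD5 fused to luciferase were plated at 2,000 cells/well and treated 15.5 hr with compound versus DMSO. Viability was determined by fluorescent live-cell protease substrate, 30 min at 37C.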
On the technique in general: In qHTS, concentration-response curves come from the screen itself.

A short description of experiment [3]: qHTS assay to test for compound auto fluorescence at 590 nm (red) in HepG2 cells (AID 720674). The essentials:
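Fluorescence at 590 nm emission following 540 nm excitation was recorded from HepG2 wells one hour after compound transfer, with DMSO-only wells as vehicle and Rose Bengal sodium equivalency as the scale.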

Experiment [4] is described as follows: qHTS assay to test for compound auto fluorescence at 535 nm (green) in HepG2 cells (AID 720675).
Experiment [5] is described as follows: qHTS assay to test for compound auto fluorescence at 460 nm (blue) in HEK293 cell free culture (AID 720681). An outline of the steps: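 Compounds were added to cell-free DMEM with 10% FBS and fluorescence read directly. The blue channel used 405 nm excitation and 460 nm emission, with triamterene as the reference fluorophore.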
Experiment [6] is described as follows: qHTS assay to test for compound auto fluorescence at 535 nm (green) in HEK293 cell free culture (AID 720682). An outline of the steps:
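Measurement is a direct plate read of green fluorescence (485 nm in, 535 nm out) after compound addition to serum-supplemented DMEM lacking cells, with fluorescein used to express intensities.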

Experiment [7] can be described thus: qHTS assay to test for compound auto fluorescence at 590 nm (red) in HEK293 cell free culture (AID 720683). The essentials:
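Cell-free wells of DMEM with 10% FBS received compound, and intrinsic fluorescence was read at excitation/emission 540/590 nm. Values expressed as equivalence to Rose Bengal sodium.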

Experiment [8] is described as follows: qHTS assay to test for compound auto fluorescence at 460 nm (blue) in HepG2 cell free culture (AID 720685). The essentials: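 Cell-free plates of MEM plus 10% FBS received 23 nL compound or DMSO vehicle; blue-channel (405/460 nm) intensity scored against triamterene as reference fluorophore.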
The nature of experiment [9]: qHTS assay to test for compound auto fluorescence at 535 nm (green) in HepG2 cell free culture (AID 720686).
Experiment [10] in a line: qHTS assay to test for compound auto fluorescence at 460 nm (blue) in HepG2 cells (AID 720687). An outline of the steps:
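HepG2 cells in MEM with 10% FBS, attached overnight at 37 C, were exposed to compound or DMSO for 1 hr at 37 C, 5% CO2. Blue fluorescence was read at 405/460 nm, with triamterene as reference fluorophore.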

Experiment [11] in a line: qHTS assay to identify small molecule antagonists of the glucocorticoid receptor (GR) signaling pathway - cell viability counter screen (AID 720693). Note: nearly all actives have a fitted effect of over 55% in size.
Experiment [12] in a line: qHTS assay to identify small molecule antagonists of the thyroid receptor (TR) signaling pathway (AID 743065). Note: nearly all actives have a fitted effect of over 55% in size. Note: potency is the fitted concentration of half-maximal effect. The essentials:
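GH3.TRE-Luc rat pituitary cells (two TREs driving luciferase) were dosed with compound, then stimulated with 1 nM T3 (final) for 23.5 h at 37 C. ONE-Glo luminescence was the read-out, with CellTiter-Fluor fluorescence as the cytotoxicity counter-screen.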

The test system of experiment [13] is thyroid hormone receptor (rat, GH3 cells). As to the kind of experiment: qHTS assay to identify small molecule agonists of the thyroid receptor (TR) signaling pathway (AID 743066; calls by dose curve).
Experiment [14] can be described thus: qHTS assay to identify small molecule antagonists of the estrogen receptor alpha (ER-alpha) signaling pathway using the BG1 cell line - cell viability counter screen (AID 743081).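 Note: compound given together with 17beta-estradiol as the ER stimulus; series mostly up to about 70 µM; nearly all actives have a fitted effect of over 45% in size.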
A further experiment concerns the target Aromatase (Homo sapiens) (UniProt P11511). As to the kind of experiment: qHTS assay to identify aromatase inhibitors (AID 743083). Note: nearly all actives have a fitted effect of over 55% in size. Note: potency is the fitted concentration of half-maximal effect.
Experiment [15] can be described thus: qHTS assay to identify aromatase inhibitors - cell viability counter screen (AID 743084).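 Note: cells stimulated with testosterone during compound exposure; nearly all actives have a fitted effect of over 55% in size.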 Note: potency is the fitted concentration of half-maximal effect.
For experiment [16], the target named is Aryl hydrocarbon receptor (Homo sapiens) (UniProt P35869). As to the kind of experiment: qHTS assay to identify small molecule that activate the aryl hydrocarbon receptor (AhR) signaling pathway (AID 743085).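 Note: HG2L7.5c1 human HepG2 liver cells with stably integrated DRE-driven firefly reporter; series mostly up to about 70 µM; nearly all actives have a fitted effect of over 15% in size.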 An outline of the steps:
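24 h compound exposure, 37C, HepG2-derived HG2L7.5c1 cells with DRE-responsive luciferase. Readouts: fluorescence viability, then luminescence at room temperature after 30 min.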

Experiment [17] in a line: qHTS assay to identify small molecule phospholipidosis (PLD) inducers (AID 1259344; active = well fitted curve in the direction sought with a large enough effect; an effect the other way counts as inactive or inconclusive). An outline of the steps: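 Image-based: LipidTOX Red pit count/intensity per well and per cell; HepG2, 24 h compound at 37 C, PFA fixation, Hoechst counterstain.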
A short description of experiment [18]: qHTS assay for small molecule disruptors of the mitochondrial membrane potential - cell viability (AID 720634; calls by dose curve;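 note: human HepG2 liver cancer cells; series mostly up to about 83 µM; nearly all actives have a fitted effect of over 20% in size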). An outline of the steps:
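Same-well counter-screen: following the MMP dye addition, CellTiter-Glo was added to 1 hr compound-treated HepG2 cells and luminescence read after 30 min at room temperature.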

The nature of experiment [19]: qHTS assay to identify small molecule antagonists of the estrogen receptor alpha (ER-alpha) signaling pathway - cell viability counter screen (AID 743074; calls by dose curve;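 note: HEK293 cells carrying ER-alpha-UAS-bla reporter stimulated with 17beta-estradiol; nearly all actives have a fitted effect of over 45% in size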).

A number with no mark means an inactive call. Records with an inconclusive call do not appear. Activity calls are given as the source filed them. Unless noted, calls come from the whole dose curve; as a rule, active = well fitted curve in the direction sought with a large enough effect in the repeat runs; inconclusive = weak or mixed curves; inactive = no such curve, though single readings can be large; an effect the other way counts as inactive or inconclusive.
% is set by controls: 0 for no effect and ±100 for the full control effect.

Sequence of Aryl hydrocarbon receptor (Homo sapiens) (P35869 whole entry, looked up): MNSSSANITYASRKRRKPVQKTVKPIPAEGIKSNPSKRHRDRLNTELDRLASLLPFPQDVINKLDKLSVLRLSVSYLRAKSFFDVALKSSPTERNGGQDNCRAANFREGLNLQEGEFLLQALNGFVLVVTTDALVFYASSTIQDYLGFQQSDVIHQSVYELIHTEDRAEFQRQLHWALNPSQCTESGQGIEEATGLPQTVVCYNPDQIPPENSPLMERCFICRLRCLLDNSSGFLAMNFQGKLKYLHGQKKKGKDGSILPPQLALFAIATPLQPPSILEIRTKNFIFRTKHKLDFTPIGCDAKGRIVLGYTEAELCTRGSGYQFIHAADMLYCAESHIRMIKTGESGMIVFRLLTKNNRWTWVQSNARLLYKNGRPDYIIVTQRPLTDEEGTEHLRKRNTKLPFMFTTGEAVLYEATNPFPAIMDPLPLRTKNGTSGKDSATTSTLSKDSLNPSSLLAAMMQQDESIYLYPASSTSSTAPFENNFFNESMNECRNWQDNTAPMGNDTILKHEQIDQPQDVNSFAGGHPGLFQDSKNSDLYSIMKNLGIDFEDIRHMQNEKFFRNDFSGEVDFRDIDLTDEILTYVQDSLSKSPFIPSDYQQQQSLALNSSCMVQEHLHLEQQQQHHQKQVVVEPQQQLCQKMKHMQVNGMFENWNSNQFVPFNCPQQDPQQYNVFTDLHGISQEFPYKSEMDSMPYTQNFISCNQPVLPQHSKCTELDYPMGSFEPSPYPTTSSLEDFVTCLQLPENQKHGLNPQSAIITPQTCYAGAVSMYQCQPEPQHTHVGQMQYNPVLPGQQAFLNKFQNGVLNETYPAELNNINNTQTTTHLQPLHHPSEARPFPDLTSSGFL
Sequence of Aromatase (Homo sapiens) (P11511 whole entry, looked up): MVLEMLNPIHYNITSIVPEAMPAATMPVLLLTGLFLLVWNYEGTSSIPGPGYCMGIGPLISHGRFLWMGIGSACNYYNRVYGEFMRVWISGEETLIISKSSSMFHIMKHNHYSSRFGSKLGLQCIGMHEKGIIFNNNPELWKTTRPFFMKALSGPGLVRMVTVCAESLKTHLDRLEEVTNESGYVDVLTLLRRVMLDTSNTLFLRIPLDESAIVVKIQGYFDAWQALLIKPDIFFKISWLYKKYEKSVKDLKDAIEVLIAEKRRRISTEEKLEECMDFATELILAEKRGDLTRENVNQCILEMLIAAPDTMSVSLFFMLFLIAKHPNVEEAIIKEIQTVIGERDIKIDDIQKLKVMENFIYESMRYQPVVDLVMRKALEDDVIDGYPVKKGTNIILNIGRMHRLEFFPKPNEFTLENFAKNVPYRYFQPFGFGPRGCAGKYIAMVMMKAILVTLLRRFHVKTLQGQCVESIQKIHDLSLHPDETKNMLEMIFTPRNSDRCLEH

In the case of `Oc1ccc2c3c1O[C@H]1[C@@H](O)C=C[C@H]4[C@H](C2)NCC[C@@]341`, the Potency entry in experiment [1], in experiment [2], in experiment [4], in [5], in [6] and in experiment [8] was “inactive” in each case. Moreover, the Potency result in experiment [9], in experiment [10], in experiment [11], in experiment [12], in experiment [13] and in [14] was “inactive” in each case. For the same compound, the Potency result (with Aromatase (Homo sapiens); in experiment [15]; in experiment [16]; in experiment [17]) was “inactive” throughout. In addition, the compound was classed as inactive in [3] and in experiment [7].

As for `O=C1CN=C(c2ccccc2)c2cc(Cl)ccc2N1`, the Potency result in [1], in experiment [2], in experiment [18], in [4], in [5] and in experiment [6] was “inactive” each time. Also, the Potency result in [8], in experiment [9], in experiment [10], in experiment [11], in experiment [13] and in [19] was “inactive” each time. The Potency result (in the experiment with Aromatase (Homo sapiens); in experiment [15]; in experiment [16]; in experiment [17]) was “inactive” each time. The result in experiment [3] and in experiment [7] was inactive.

Regarding `CCC/C=C/C=C/C(=O)O[C@H]1/C(=C/C(=O)OC)C[C@H]2C[C@H]([C@@H](C)O)OC(=O)C[C@H](O)C[C@@H]3C[C@H](OC(C)=O)C(C)(C)[C@](O)(C[C@@H]4C/C(=C/C(=O)OC)C[C@H](/C=C/C(C)(C)[C@]1(O)O2)O4)O3`, the Potency is 0.0047 µM (active) in experiment [1] and 9.44 µM (active) in experiment [12]. Also, the Potency entry in experiment [2], in experiment [18], in experiment [4], in experiment [5], in experiment [6] and in experiment [8] was “inactive” throughout. Besides, the Potency result (in experiment [9]; in experiment [10]; in [11]; in experiment [13]; in [14]; in the experiment with Aromatase (Homo sapiens)) was “inactive” in each case. Also, the Potency entry in [15], in experiment [16] and in experiment [17] was “inactive” throughout. In addition, the compound was called inactive in [3] and in experiment [7].

Consider `CNC(C)Cc1ccccc1` (centres undefined), for which the Potency result in [1], in experiment [2], in [18], in experiment [4], in [5] and in [6] was “inactive” throughout. Moreover, the Potency entry in experiment [8], in experiment [9], in experiment [10], in [11], in experiment [12] and in experiment [13] was “inactive” in each case. Moreover, the Potency entry (in [19]; in [14]; with Aromatase (Homo sapiens); in experiment [15]; in [17]) was “inactive” each time. The call in experiment [3] and in experiment [7] was inactive.

Turning to `CN1c2ccccc2C(NCCCCCCC(=O)O)c2ccc(Cl)cc2S1(=O)=O` (centres undefined), the Potency result in experiment [1], in experiment [2], in [18], in [4], in experiment [5] and in experiment [6] was “inactive” in each case. Moreover, the Potency entry in [8], in experiment [9], in experiment [10], in experiment [11], in experiment [12] and in experiment [13] was “inactive” in each case. Besides, the Potency result (in [19]; in [14]; with Aromatase (Homo sapiens); in experiment [15]; in experiment [16]; in [17]) was “inactive” in each case. Moreover, the compound was classed as inactive in [3] and in experiment [7].

`CC(N)Cc1ccc2c(c1)OCO2` (centres undefined): the Potency entry in experiment [1], in experiment [2], in [18], in experiment [5], in experiment [6] and in [8] was “inactive” in each case. Further, the Potency result in experiment [9], in experiment [10], in experiment [11], in experiment [12], in [13] and in experiment [19] was “inactive” in each case. Besides, the Potency entry (in experiment [14]; in the experiment with Aromatase (Homo sapiens); in [15]; in experiment [16]) was “inactive” each time. In addition, the call in experiment [3] and in experiment [7] was inactive. Moreover, in experiment [17], the PLD induction is -3.76% [at 1.53 µM].

With `O=C1C=C2C=C[C@@H]3C[C@@]2(O1)[C@H]1CCCCN31`, the Potency in experiment [1] was 6.68 µM (active); in experiment [2], 18.8 µM (active); in experiment [12] it was 6.68 µM (active); in the experiment with Aromatase (Homo sapiens), 13.3 µM (active); in experiment [15], 23.7 µM (active). For the same compound, the Potency result in experiment [18], in experiment [4], in experiment [5], in experiment [6], in [8] and in experiment [9] was “inactive” throughout. Also, the Potency entry in [10], in experiment [11], in experiment [13], in experiment [19], in [16] and in experiment [17] was “inactive” throughout. For the same compound, the outcome in [3] and in experiment [7] was inactive.

Consider `C[C@@H](Cc1ccccc1)NCCC(c1ccccc1)c1ccccc1`, for which the Potency entry in experiment [1], in [2], in experiment [18], in experiment [4], in experiment [5] and in experiment [6] was “inactive” each time. Further, the Potency result (in experiment [8]; in experiment [9]; in experiment [10]; in experiment [11]; in [19]; with Aromatase (Homo sapiens)) was “inactive” each time. For the same compound, the Potency entry in experiment [15], in [16] and in experiment [17] was “inactive” in each case. Further, the result in experiment [3] and in experiment [7] was inactive.

With `CCN1C[C@]2(COC)[C@H](O)C[C@H](OC)[C@@]34[C@@H]5C[C@@]6(O)[C@H](OC(=O)c7ccccc7)[C@@H]5[C@@](OC(C)=O)([C@@H]([C@H](OC)[C@H]23)[C@@H]14)[C@@H](O)[C@@H]6OC`, the Potency entry in experiment [1], in experiment [2], in [18], in [4], in experiment [5] and in experiment [6] was “inactive” throughout. Also, the Potency result in [8], in experiment [9], in experiment [10], in [11], in experiment [12] and in [13] was “inactive” in each case. In addition, the Potency entry (in experiment [19]; in experiment [14]; with Aromatase (Homo sapiens); in [15]; in [16]; in experiment [17]) was “inactive” throughout. In addition, the result in [3] and in experiment [7] was inactive.

The record behind these values is PubChem BioAssay (Tox21).
